This passage reports binding signal results from paper PMC7862700, “An all-to-all approach to the identification of sequence-specific readers for epigenetic DNA modifications on cytosine”.

Holding throughout (assay): DAPPL (digital affinity profiling via proximity ligation, sequencing); 10 mM Tris-HCl pH 7.5, 50 mM NaCl, 1 mM DTT, 4% glycerol, room temperature, 30 min; GST-TFs on glutathione beads, 16-mer random dsDNA library, 0.1% formaldehyde crosslink after washing; high values mean tight binding
For one test, the target named is T1, FEV (Homo sapiens, UniProt Q99581 1-238).
T1 sequence: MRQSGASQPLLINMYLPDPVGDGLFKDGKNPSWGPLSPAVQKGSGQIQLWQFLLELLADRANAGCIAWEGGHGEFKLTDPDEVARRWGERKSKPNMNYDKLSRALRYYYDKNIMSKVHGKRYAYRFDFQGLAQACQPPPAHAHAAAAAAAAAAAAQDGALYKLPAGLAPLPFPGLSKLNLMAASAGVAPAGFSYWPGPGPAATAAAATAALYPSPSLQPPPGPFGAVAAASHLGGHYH
The note with it: protein: recombinant; tags: N-terminal GST; dsDNA, one strand shown. A digest of the protocol: (§1)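 Binding signal is each hexamer's read frequency for a factor divided by its frequency in the tag-only sample. The factors were GST-fused human transcription factors from yeast, captured on glutathione beads, DNA-barcoded and pooled with that sample. Pools were incubated with 200 nmole of a random double-stranded 16-mer DNA library in Tris/NaCl/DTT/glycerol buffer at room temperature for 30 min, then washed, crosslinked with 0.1% formaldehyde, proximity-ligated with BsaI/T4 ligase (1 h, 37 °C), PCR-amplified and sequenced on an Illumina NextSeq500.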

Another test concerns the target ETV5 (Homo sapiens, UniProt P41161 1-510). The settings on record: protein: recombinant; tags: N-terminal GST; dsDNA, one strand shown. A digest of the protocol: as §1
The target in another test is HSF1 (Homo sapiens, UniProt Q00613 1-529). The note with it: protein: recombinant; tags: N-terminal GST; chain copies: 3; dsDNA, one strand shown. In short, it runs like this: as §1
HSF1, sequence (Q00613 whole entry): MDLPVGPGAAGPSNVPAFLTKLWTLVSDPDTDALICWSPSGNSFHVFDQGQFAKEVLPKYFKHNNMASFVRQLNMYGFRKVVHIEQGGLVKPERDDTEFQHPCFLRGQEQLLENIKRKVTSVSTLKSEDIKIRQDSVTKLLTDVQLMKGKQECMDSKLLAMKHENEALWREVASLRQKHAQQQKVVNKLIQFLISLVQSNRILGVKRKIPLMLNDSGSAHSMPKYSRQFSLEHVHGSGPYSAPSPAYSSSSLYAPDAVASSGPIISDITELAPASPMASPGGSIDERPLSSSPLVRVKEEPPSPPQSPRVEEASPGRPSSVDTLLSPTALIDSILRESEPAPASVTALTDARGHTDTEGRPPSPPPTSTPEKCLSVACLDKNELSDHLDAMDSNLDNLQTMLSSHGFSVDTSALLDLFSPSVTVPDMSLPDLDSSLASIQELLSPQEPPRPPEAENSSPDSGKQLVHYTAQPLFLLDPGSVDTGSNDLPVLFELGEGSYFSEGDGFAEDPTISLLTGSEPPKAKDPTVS
In another test the target is T2, SPIC (Homo sapiens, UniProt Q8N5J4 1-248).
T2 sequence: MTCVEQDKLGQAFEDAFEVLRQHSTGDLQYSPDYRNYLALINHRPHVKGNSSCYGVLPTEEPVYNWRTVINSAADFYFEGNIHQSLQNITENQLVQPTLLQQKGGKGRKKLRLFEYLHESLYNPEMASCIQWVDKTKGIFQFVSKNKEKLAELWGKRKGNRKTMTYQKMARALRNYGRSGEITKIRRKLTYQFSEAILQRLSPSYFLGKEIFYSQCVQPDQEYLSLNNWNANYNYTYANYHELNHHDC
The settings on record: protein: recombinant; tags: N-terminal GST; dsDNA, one strand shown. In short, it runs like this:
as §1

The target of another test is ELF4 (Homo sapiens, UniProt Q99607 1-663). The settings on record: protein: recombinant; tags: N-terminal GST; dsDNA, one strand shown. A digest of the protocol:
as §1

The target of another test is T3, ELF3 (Homo sapiens, UniProt P78545 1-371).
T3 sequence: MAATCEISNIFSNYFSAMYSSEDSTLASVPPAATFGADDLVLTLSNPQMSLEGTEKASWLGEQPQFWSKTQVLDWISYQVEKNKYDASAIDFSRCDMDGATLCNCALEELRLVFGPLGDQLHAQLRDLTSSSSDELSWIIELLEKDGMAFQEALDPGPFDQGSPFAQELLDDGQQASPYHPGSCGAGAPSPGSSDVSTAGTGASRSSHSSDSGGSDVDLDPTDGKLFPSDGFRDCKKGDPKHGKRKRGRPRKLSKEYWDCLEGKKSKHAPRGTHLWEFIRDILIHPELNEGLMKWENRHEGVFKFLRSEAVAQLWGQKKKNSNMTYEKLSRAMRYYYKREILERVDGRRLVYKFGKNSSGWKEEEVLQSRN
The settings on record: protein: recombinant; tags: N-terminal GST; dsDNA, one strand shown. A digest of the protocol: as §1

In a further test the target is CRX (Homo sapiens, UniProt O43186 1-299). The settings on record: protein: recombinant; tags: N-terminal GST; dsDNA, one strand shown. In short, it runs like this:
as §1

In another test the target is T4, ELK4 (Homo sapiens, UniProt P28324-2 1-405).
T4 sequence: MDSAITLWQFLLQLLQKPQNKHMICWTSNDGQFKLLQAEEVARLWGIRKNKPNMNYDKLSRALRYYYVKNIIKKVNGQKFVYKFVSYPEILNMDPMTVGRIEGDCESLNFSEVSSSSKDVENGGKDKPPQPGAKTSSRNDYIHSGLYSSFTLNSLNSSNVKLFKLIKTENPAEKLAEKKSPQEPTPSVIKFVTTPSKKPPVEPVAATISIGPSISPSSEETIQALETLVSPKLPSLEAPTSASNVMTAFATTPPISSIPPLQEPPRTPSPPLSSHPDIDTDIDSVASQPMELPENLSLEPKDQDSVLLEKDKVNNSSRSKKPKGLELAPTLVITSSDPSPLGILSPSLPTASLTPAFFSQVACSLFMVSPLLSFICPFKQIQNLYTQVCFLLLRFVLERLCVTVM
The note with it: protein: recombinant; tags: N-terminal GST; dsDNA, one strand shown. A digest of the protocol: as §1

For another test, the target named is ETV1 (Homo sapiens, UniProt P50549 1-477). The settings on record: protein: recombinant; tags: N-terminal GST; dsDNA, one strand shown. In short, it runs like this: as §1
ETV1, sequence (P50549 whole entry): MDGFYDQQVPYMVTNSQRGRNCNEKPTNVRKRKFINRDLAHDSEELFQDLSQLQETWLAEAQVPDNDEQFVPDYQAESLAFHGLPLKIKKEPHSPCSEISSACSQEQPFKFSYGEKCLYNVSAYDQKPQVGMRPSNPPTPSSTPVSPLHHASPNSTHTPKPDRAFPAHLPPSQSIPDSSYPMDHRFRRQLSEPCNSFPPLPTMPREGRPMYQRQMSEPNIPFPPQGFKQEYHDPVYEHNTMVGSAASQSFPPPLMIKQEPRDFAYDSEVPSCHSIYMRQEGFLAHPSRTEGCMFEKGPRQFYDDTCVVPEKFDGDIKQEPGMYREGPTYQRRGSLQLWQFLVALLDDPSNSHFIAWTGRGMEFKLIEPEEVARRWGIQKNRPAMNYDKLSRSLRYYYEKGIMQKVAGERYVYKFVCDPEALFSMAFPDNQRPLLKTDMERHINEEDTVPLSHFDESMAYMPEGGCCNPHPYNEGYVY
Another test concerns the target T5, ETV2 (Homo sapiens, UniProt O00321 1-342).
T5 sequence: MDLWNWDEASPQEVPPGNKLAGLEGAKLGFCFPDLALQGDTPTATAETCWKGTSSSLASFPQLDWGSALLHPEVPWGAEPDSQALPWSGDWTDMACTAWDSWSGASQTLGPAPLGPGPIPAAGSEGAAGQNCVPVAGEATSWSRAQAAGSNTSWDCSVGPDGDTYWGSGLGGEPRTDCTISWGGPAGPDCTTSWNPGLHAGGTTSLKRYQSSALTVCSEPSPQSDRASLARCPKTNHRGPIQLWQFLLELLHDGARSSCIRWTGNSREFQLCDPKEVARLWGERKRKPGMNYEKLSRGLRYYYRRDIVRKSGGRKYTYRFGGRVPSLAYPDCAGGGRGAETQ
The note with it: protein: recombinant; tags: N-terminal GST; dsDNA, one strand shown. In short, it runs like this: as §1

ELF4, sequence (Q99607 whole entry): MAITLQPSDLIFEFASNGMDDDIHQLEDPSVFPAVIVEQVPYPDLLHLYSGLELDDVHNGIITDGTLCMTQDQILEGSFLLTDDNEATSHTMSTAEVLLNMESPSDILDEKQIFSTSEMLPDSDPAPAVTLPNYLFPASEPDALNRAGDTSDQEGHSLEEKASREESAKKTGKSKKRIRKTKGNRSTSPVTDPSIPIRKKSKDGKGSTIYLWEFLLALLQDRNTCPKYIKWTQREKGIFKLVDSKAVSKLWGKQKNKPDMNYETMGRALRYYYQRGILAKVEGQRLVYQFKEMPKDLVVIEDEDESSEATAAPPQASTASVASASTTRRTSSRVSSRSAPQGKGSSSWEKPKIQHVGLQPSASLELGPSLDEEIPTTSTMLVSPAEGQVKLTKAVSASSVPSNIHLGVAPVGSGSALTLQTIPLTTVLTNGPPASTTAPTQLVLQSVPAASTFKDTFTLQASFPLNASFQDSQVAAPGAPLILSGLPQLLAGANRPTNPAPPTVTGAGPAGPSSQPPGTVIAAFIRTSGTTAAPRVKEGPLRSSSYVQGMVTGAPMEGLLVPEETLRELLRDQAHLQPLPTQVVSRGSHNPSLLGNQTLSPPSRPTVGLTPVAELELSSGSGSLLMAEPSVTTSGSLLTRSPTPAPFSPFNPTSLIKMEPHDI
CRX, sequence (O43186 whole entry): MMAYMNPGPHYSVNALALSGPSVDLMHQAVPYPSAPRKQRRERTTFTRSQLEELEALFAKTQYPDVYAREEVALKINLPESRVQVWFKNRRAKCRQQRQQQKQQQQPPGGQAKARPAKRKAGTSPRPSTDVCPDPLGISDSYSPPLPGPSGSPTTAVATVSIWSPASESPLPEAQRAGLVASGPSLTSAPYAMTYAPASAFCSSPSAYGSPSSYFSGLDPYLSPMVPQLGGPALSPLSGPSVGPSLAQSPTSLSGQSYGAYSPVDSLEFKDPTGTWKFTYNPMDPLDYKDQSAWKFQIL
ETV5, sequence (P41161 whole entry): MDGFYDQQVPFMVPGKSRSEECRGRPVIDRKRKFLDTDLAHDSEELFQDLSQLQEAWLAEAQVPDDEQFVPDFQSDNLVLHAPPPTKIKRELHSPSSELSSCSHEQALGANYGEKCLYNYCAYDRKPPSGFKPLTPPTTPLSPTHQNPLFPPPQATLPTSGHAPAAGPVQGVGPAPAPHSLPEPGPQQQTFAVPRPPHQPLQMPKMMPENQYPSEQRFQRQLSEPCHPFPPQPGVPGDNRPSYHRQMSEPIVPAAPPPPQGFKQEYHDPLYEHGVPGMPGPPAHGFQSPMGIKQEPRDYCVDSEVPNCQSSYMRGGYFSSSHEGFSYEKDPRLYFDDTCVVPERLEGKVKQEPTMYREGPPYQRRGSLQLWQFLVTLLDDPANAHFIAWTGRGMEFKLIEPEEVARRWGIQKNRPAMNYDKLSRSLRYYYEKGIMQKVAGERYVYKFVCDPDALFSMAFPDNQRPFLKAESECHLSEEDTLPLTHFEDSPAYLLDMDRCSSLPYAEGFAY

Regarding AGACTT, the binding signal in the test with FEV is 1.05 fold enrichment (6-mer frequency, TF over GST control); with ETV5, 1.05 fold enrichment (6-mer frequency, TF over GST control); with HSF1 it was 1.15 fold enrichment (6-mer frequency, TF over GST control); with SPIC it was 1.08 fold enrichment (6-mer frequency, TF over GST control); in the test with ELF4 it was 1.02 fold enrichment (6-mer frequency, TF over GST control); with ELF3, 1.13 fold enrichment (6-mer frequency, TF over GST control). In addition, in the test with CRX, the binding signal is 1.24 fold enrichment (6-mer frequency, TF over GST control).

For TCATAA, the binding signal is 1.06 fold enrichment (6-mer frequency, TF over GST control) with ETV5; 1.14 fold enrichment (6-mer frequency, TF over GST control) with HSF1; 1.12 fold enrichment (6-mer frequency, TF over GST control) with SPIC; 1.09 fold enrichment (6-mer frequency, TF over GST control) with ELK4; 1.38 fold enrichment (6-mer frequency, TF over GST control) in the test with CRX; 1.07 fold enrichment (6-mer frequency, TF over GST control) with ETV1.

On to ATCAAT, for which the binding signal was 1.05 fold enrichment (6-mer frequency, TF over GST control) in the test with FEV; 1.1 fold enrichment (6-mer frequency, TF over GST control) in the test with ETV5; 1.14 fold enrichment (6-mer frequency, TF over GST control) in the test with HSF1; 1.06 fold enrichment (6-mer frequency, TF over GST control) in the test with SPIC; 1.1 fold enrichment (6-mer frequency, TF over GST control) in the test with ELF4; 1.16 fold enrichment (6-mer frequency, TF over GST control) with ETV2. The binding signal with ELF3 is 1.12 fold enrichment (6-mer frequency, TF over GST control); with CRX, 1.32 fold enrichment (6-mer frequency, TF over GST control); in the test with ETV1 it was 1.06 fold enrichment (6-mer frequency, TF over GST control).

As to CTATGA, the binding signal was 1.08 fold enrichment (6-mer frequency, TF over GST control) in the test with FEV; 1.07 fold enrichment (6-mer frequency, TF over GST control) with ETV5; 1.04 fold enrichment (6-mer frequency, TF over GST control) with HSF1; 1.17 fold enrichment (6-mer frequency, TF over GST control) with SPIC; 1.1 fold enrichment (6-mer frequency, TF over GST control) in the test with ELF4; 1.19 fold enrichment (6-mer frequency, TF over GST control) in the test with ETV2. For the same sequence, the binding signal with ELF3 is 1.15 fold enrichment (6-mer frequency, TF over GST control); in the test with ETV1, 1.02 fold enrichment (6-mer frequency, TF over GST control).

For the sequence CAAGTA, the binding signal is 1.04 fold enrichment (6-mer frequency, TF over GST control) in the test with FEV; 1.11 fold enrichment (6-mer frequency, TF over GST control) with ETV5; 1.02 fold enrichment (6-mer frequency, TF over GST control) with HSF1; 1.09 fold enrichment (6-mer frequency, TF over GST control) with SPIC; 1.16 fold enrichment (6-mer frequency, TF over GST control) in the test with ELF4; 1.28 fold enrichment (6-mer frequency, TF over GST control) with ELF3. For the same sequence, the binding signal with CRX was 1.08 fold enrichment (6-mer frequency, TF over GST control); with ETV1, 1.03 fold enrichment (6-mer frequency, TF over GST control).

In the case of GAATTA, the binding signal with ETV5 is 1.01 fold enrichment (6-mer frequency, TF over GST control); with HSF1 it was 1.72 fold enrichment (6-mer frequency, TF over GST control); with SPIC, 1.12 fold enrichment (6-mer frequency, TF over GST control); in the test with ELK4, 1.09 fold enrichment (6-mer frequency, TF over GST control); in the test with ETV2, 1.02 fold enrichment (6-mer frequency, TF over GST control); with CRX it was 2.39 fold enrichment (6-mer frequency, TF over GST control). The binding signal with ETV1 was 1.08 fold enrichment (6-mer frequency, TF over GST control).

In the case of CGAGCT, the binding signal is 1.03 fold enrichment (6-mer frequency, TF over GST control) in the test with FEV; 1.01 fold enrichment (6-mer frequency, TF over GST control) with ETV5; 1.24 fold enrichment (6-mer frequency, TF over GST control) with HSF1; 1.25 fold enrichment (6-mer frequency, TF over GST control) in the test with SPIC; 1.07 fold enrichment (6-mer frequency, TF over GST control) with ELF4; 1.05 fold enrichment (6-mer frequency, TF over GST control) in the test with ETV2. The binding signal was 1.04 fold enrichment (6-mer frequency, TF over GST control) in the test with CRX and 1.15 fold enrichment (6-mer frequency, TF over GST control) with ETV1.

For the sequence TGGAAA, the binding signal with FEV is 1.03 fold enrichment (6-mer frequency, TF over GST control); in the test with ETV5 it was 1.14 fold enrichment (6-mer frequency, TF over GST control); in the test with HSF1, 2.23 fold enrichment (6-mer frequency, TF over GST control); with SPIC, 1.17 fold enrichment (6-mer frequency, TF over GST control); in the test with ELF4, 1.12 fold enrichment (6-mer frequency, TF over GST control); in the test with ELF3, 1.15 fold enrichment (6-mer frequency, TF over GST control). In addition, the binding signal was 1.23 fold enrichment (6-mer frequency, TF over GST control) with CRX and 1.11 fold enrichment (6-mer frequency, TF over GST control) with ETV1.
